Shown are actives, neighbours in structure and some others; about 2.6% of the full set was active somewhere.
AT treatment – potential ataxia-telangiectasia treatment; Potency, µM (top dose mostly 57.5 µM), inactives show top-dose activation, actives largely listed as activators; 0.19% of 320,000 active; F2112 A-T fibroblasts, KAP-1 phosphorylation AlphaLISA; neocarzinostatin DNA damage 30 min before lysis; AID 485349; also: potency is read from the fitted curve at half-maximal effect; % of control where 0% means no effect; nearly all actives have a fitted effect of over 45% in size
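hTERT-immortalized A-T patient fibroblasts (F2112), 500 cells/well in OPTI-MEM, 1% FBS, got compounds for 60 min, then NCS for 30 min at 37C. Lysates were then assayed for phospho-KAP-1 by AlphaLISA (anti-pKAP1 donor, anti-KAP1 acceptor beads), 6 hr at 25C.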
Nrf2 activator – activates Nrf2 signaling; AREc32 ARE-luciferase reporter (MCF7-derived line), luminescence, 24 h; Potency, µM (highest dose often 46.1 µM), for the others: at the highest dose activation, most hits filed as activators; 0.31% of 410,000 active; also: potency is read from the fitted curve at half-maximal effect; % of control where 0% means no effect; nearly all actives have a fitted effect of over 65% in size
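Reporter line AREc32 (ARE-Fluc), seeded overnight in OPTI-MEM with 5% FBS; compound pin-transferred, 24 hr at 37 deg C, 5% CO2; luminescent read-out.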
TCR activator – activates T cell receptor signaling. primary human leukocytes, anti-CD3, IL-2 HTRF, 48 h. Potency, µM (doses to about 9.22 µM), without a hit: at the highest dose activation of IL-2 secretion, usual class: activators. 330,000 tested, under 10 active; also: % of control where 0% means no effect
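Readout: HTRF IL-2, Eu-cryptate/d2 antibody pair, 320nm excitation, 665nm emission. Stimulus: a-CD3 beads, no co-stimulation. Cells: primary human leukocytes. Exposure: 48 hr with compound.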
Nrf2 block – blocks Nrf2 signaling. A549 ARE-Fluc reporter, luciferase luminescence, 18-24 h. Potency, µM (titrated, usually from 46 µM), for inactives: at the highest dose activity change, negative = inhibition, actives largely listed as inhibitors. 2.1% of 360,000 active; also: potency is read from the fitted curve at half-maximal effect; % is scaled to controls: 0 for no effect and ±100 for the full control effect; nearly all actives have a fitted effect of over 60% in size
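A549 ARE_Fluc cells (5000/well, 5% FBS OPTI-MEM) pre-incubated 2 h, then treated with compounds 18-24 h at 37C/5% CO2 in concentration-response. CellTiter-Fluor viability read first; BugLite luciferase luminescence after 15 min at room temperature gives Nrf2 activity.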
CCT modulator – cytosolic chaperonin activity modulation. purified chaperonin ATPase assay, HTRF ADP detection, 30 min. activity change, % (test concentration not listed), hits read low. 0.3% of 360,000 active; in the data active = activity change below about -30%; also: % is scaled to controls: 0 for no effect and ±100 for the full control effect
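We incubate TRiC, 40 or 20 nM final, with library compounds at 76 uM and 10 uM ATP for 30 min at 37 °C. ADP formed is detected with Transcreener HTRF reagents after 30 min at room temperature.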
A549 tox – kills or reduces viability of A549 cells in Nrf2 counter-screen; Potency, µM (series often up to 46 µM), inactives show top-dose activity change, negative = cytotoxicity, usual class: inhibitors; 0.16% of 390,000 active; A549 ARE-Fluc cells, CellTiter-Fluor viability, 18-24 h; also: potency is read from the fitted curve at half-maximal effect; % is scaled to controls: 0 for no effect and ±100 for the full control effect
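A549 ARE-Fluc cells in 5% FBS OPTI-MEM, 5000 cells/well, rested 2 h then exposed to compounds in concentration-response for 18-24 h at 37 °C. Viability by CellTiter-Fluor fluorescence (Ex 405/Em 525) after 30 min; luciferase luminescence (BugLite, 15 min, RT) read afterwards.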
* = called active by the depositor; [ ] = another dose, or the depositor's remark. Unless noted, calls follow the shape of the dose curve; as a rule, active = well fitted curve in the direction sought with a large enough effect; inconclusive = small, poorly fitted or top-dose-only effect, or another doubt; inactive = no such curve, though single readings can be large; an effect the other way counts as inactive or inconclusive.

Results for COc1ccccc1C(=O)N1CCN(c2nc3cc(C)c(C)cc3cc2C#N)CC1 ?
AT treatment: 3%; Nrf2 activator: 0%; TCR activator: 0%[46.1 µM]; Nrf2 block: 23µM*; CCT modulator: -4; A549 tox: -26%

Results for Cc1ccccc1NC(=O)Cn1nc(C)c2ccccc2c1=O ?
AT treatment: -8%; Nrf2 activator: 0%; Nrf2 block: -4%; CCT modulator: 0; A549 tox: -2%

How did CCOC(=O)N1CCN(C(=O)c2ccc(NS(=O)(=O)c3ccc(F)cc3)cc2)CC1 do in these assays?
AT treatment: -2%; Nrf2 activator: -1%; TCR activator: -7%; Nrf2 block: 16µM*; CCT modulator: -2; A549 tox: -2%

Results for COc1ccc(C(=O)Nc2ccc(-c3ccc(C)o3)cc2)cc1S(=O)(=O)N1CCOCC1 ?
AT treatment: 2%; Nrf2 activator: 4%; TCR activator: -6%; Nrf2 block: 18µM*; CCT modulator: -1; A549 tox: inconclusive

Results for CCSc1nc2sc3c(c2c(=O)n1-c1ccc(OC)cc1)CCN(C)C3 ?
AT treatment: 6%; Nrf2 activator: 0%; TCR activator: 4%; Nrf2 block: 23µM*; CCT modulator: -2; A549 tox: -2%

Results for CSc1ccc(C(=O)C2CCCN(C(=O)c3nn(C)c(=O)c4ccccc34)C2)cc1 (stereo not given) ?
AT treatment: 2%; Nrf2 activator: 3%; TCR activator: -2%; Nrf2 block: 18µM*; CCT modulator: 1; A549 tox: -18%

What do the screens show for `COc1ccc(-c2cn3ccccc3n2)cc1[N+](=O)[O-]`?
AT treatment: -2%; Nrf2 activator: 8%; TCR activator: 3%[46.1 µM]; Nrf2 block: inconclusive; CCT modulator: -5; A549 tox: 4%

What do the screens show for `Cc1ccccc1Cn1c(=O)n(CC2CCC(C(=O)N3CCC(C)CC3)CC2)c(=O)c2sccc21` (stereo not given)?
Nrf2 activator: -1%; Nrf2 block: 23µM*; A549 tox: inconclusive

How did Cc1ccnn1CCC(=O)N1CCCC(Nc2ccc(C(C)C)cc2)C1 (stereo not given) do in these assays?
Nrf2 activator: 0%; CCT modulator: 1

What do the screens show for `Cc1nn(-c2ccccc2)c(C)c1/C=N/NC(=O)c1cc(C23CC4CC(CC(C4)C2)C3)[nH]n1`?
AT treatment: -7%; Nrf2 activator: 4%; TCR activator: -1%; Nrf2 block: 13µM*; CCT modulator: -1; A549 tox: inconclusive

What do the screens show for `CC(C)(C)C1CCc2onc(C(=O)Nc3cccc(O)c3)c2C1` (stereo not given)?
AT treatment: 0%

Results for COc1cccc(C(=O)Nc2nnc(S(=O)(=O)N3CCCC3)s2)c1 ?
AT treatment: -3%; Nrf2 activator: 0%; TCR activator: 2%; Nrf2 block: inconclusive; CCT modulator: -1; A549 tox: -1%

What do the screens show for `COc1ccccc1OCC(=O)c1[nH]c(C)c(C(C)=O)c1C`?
AT treatment: 6%; Nrf2 activator: 0%; TCR activator: 7%; Nrf2 block: 5.2µM*; CCT modulator: -2; A549 tox: -6%

How did CC1CCN(c2ccc(C(=O)Nc3ccc4c(c3)OCO4)cc2[N+](=O)[O-])CC1 do in these assays?
AT treatment: -2%; Nrf2 activator: 2%; TCR activator: 4%; Nrf2 block: 9.2µM*; CCT modulator: 0; A549 tox: -8%

How did COc1cccc(NC(=O)COC(=O)c2c3c(nc4ccccc24)CCC(C)C3)c1 (stereo not given) do in these assays?
AT treatment: 2%; Nrf2 activator: -3%; TCR activator: 1%; Nrf2 block: 16µM*; CCT modulator: -23; A549 tox: inconclusive
